Screen size: about 5,500 compounds; about 2,000 (36%) were called active. Inconclusive results (about 18%) are left out. No stated cut-off is given here; in the data, active means normalized growth mostly below about 0.91 (no sharp cut-off); inconclusive means no clear call, values can overlap the other calls; inactive means mostly above about 0.92. The list shows a part of the results.
Assay: chemical genetic growth profiling, strain panel (AID 1159580);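 further: tested at 20 µM; growth read once vehicle control cultures reached saturation at 30 °C; 1 = growth at the plate median or of vehicle wells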
Details: growth OD
[1] = S. cerevisiae deletion strains, locus YAL013W, strain DEP1, stronger effect = lower value
[2] = S. cerevisiae deletion strains, locus YBR229C, strain ROT2, stronger effect = lower value
[3] = S. cerevisiae deletion strains, locus YDL101C, strain DUN1, stronger effect = lower value
[4] = S. cerevisiae deletion strains, locus YDR150W, strain NUM1, stronger effect = lower value
[5] = S. cerevisiae deletion strains, locus YEL061C, strain CIN8, stronger effect = lower value
[6] = S. cerevisiae deletion strains, locus YGR078C, strain PAC10, stronger effect = lower value
[7] = S. cerevisiae deletion strains, locus YHR030C, strain SLT2, stronger effect = lower value
[8] = S. cerevisiae deletion strains, locus YHR087W, strain rtc3, stronger effect = lower value
[9] = S. cerevisiae deletion strains, locus YJR043C, strain POL32, stronger effect = lower value
[10] = S. cerevisiae deletion strains, locus YJR075W, strain HOC1, stronger effect = lower value
[11] = S. cerevisiae deletion strains, locus YLR039C, strain RIC1, stronger effect = lower value
[12] = S. cerevisiae deletion strains, locus YLR058C, strain SHM2 (second series), stronger effect = lower value
[13] = S. cerevisiae deletion strains, locus YLR085C, strain ARP6, stronger effect = lower value
[14] = S. cerevisiae deletion strains, locus YLR262C, strain YPT6, stronger effect = lower value
[15] = S. cerevisiae deletion strains, locus YML094W, strain GIM5, stronger effect = lower value
[16] = S. cerevisiae deletion strains, locus YMR219W, strain ESC1, stronger effect = lower value
[17] = S. cerevisiae deletion strains, locus YMR263W, strain SAP30, stronger effect = lower value
[18] = S. cerevisiae deletion strains, locus YNL153C, strain GIM3, stronger effect = lower value
[19] = S. cerevisiae deletion strains, locus YNL298W, strain CLA4 (second series), stronger effect = lower value
[20] = S. cerevisiae deletion strains, locus YNL322C, strain KRE1, stronger effect = lower value
[21] = S. cerevisiae deletion strains, locus YNR030W, strain Alg12, stronger effect = lower value
[22] = S. cerevisiae deletion strains, locus YPL055C, strain LGE1, stronger effect = lower value
[23] = S. cerevisiae deletion strains, locus YPL241C, strain CIN2, stronger effect = lower value
[24] = S. cerevisiae deletion strains, locus YPR135W, strain CTF4, stronger effect = lower value

Measured: normalized growth

CCN(CC)CCNC(=O)c1c(-c2c(Cl)cccc2Cl)noc1C
inactive: [1] 0.996 | [2] 1.01 | S. cerevisiae deletion strains, locus YCL061C, strain MRC1, stronger effect = lower value 1.02 | [3] 1 | [4] 0.903 | [5] 1.04 | [6] 1.01 | [7] 1.07 | [8] 0.998 | [9] 1.03 | [10] 0.982 | [11] 1.16 | [12] 0.99 | [13] 1.05 | [14] 1.15 | [15] 1.02 | [16] 1.01 | [17] 0.992 | [18] 0.99 | [19] 1.05 | [20] 1 | [21] 1.02 | S. cerevisiae deletion strains, locus YOL006C, strain TOP1, stronger effect = lower value 1.03 | [22] 0.99 | [23] 1.01 | [24] 0.973

Cc1onc(-c2c(F)cccc2Cl)c1C(=O)c1ccc(F)cc1
inactive: [1] 0.939 | [2] 0.98 | [3] 0.991 | [4] 0.963 | [5] 0.979 | [6] 0.973 | S. cerevisiae deletion strains, locus YGR229C, strain SMI1, stronger effect = lower value 0.969 | [7] 0.696 | [8] 0.959 | S. cerevisiae deletion strains, locus YJL187C, strain SWE1, stronger effect = lower value 0.975 | [9] 0.956 | [10] 0.937 | S. cerevisiae deletion strains, locus YKL190W, strain CNB1, stronger effect = lower value 0.974 | [11] 0.807 | [12] 0.987 | [13] 0.8 | [15] 0.972 | [16] 0.996 | [17] 0.978 | S. cerevisiae deletion strains, locus YMR307W, strain GAS1, stronger effect = lower value 0.708 | [18] 0.973 | [19] 0.93 | [20] 0.97 | [21] 0.949 | [22] 0.929 | [23] 0.964 | [24] 0.817 | S. cerevisiae strains, strain wild type, stronger effect = lower value 0.959
active: [14] 0.787

Cc1onc(-c2c(Cl)cccc2Cl)c1C(=O)NNc1c(Cl)cccc1Cl
inactive: S. cerevisiae deletion strains, locus YAR019C, strain CDC15, stronger effect = lower value 0.962 | S. cerevisiae deletion strains, locus YBL105C, strain PKC1, stronger effect = lower value 0.978 | S. cerevisiae deletion strains, locus YBR135W, strain CKS1, stronger effect = lower value 0.986 | S. cerevisiae deletion strains, locus YBR136W, strain MEC1, stronger effect = lower value 0.977 | S. cerevisiae deletion strains, locus YBR160W, strain CDC28, stronger effect = lower value 0.975 | S. cerevisiae deletion strains, locus YDL017W, strain CDC7, stronger effect = lower value 0.977 | S. cerevisiae deletion strains, locus YDL028C, strain MPS1, stronger effect = lower value 0.97 | [3] 0.976 | S. cerevisiae deletion strains, locus YDL108W, strain KIN28, stronger effect = lower value 0.971 | S. cerevisiae deletion strains, locus YDL132W, strain cdc53, stronger effect = lower value 0.978 | S. cerevisiae deletion strains, locus YDL214C, strain PRR2, stronger effect = lower value 0.941 | S. cerevisiae deletion strains, locus YDR052C, strain DBF4, stronger effect = lower value 0.99 | S. cerevisiae deletion strains, locus YDR054C, strain cdc34, stronger effect = lower value 0.972 | S. cerevisiae deletion strains, locus YDR226W, strain ADK1, stronger effect = lower value 0.982 | S. cerevisiae deletion strains, locus YDR477W, strain SNF1, stronger effect = lower value 0.932 | S. cerevisiae deletion strains, locus YER123W, strain YCK3, stronger effect = lower value 0.961 | S. cerevisiae deletion strains, locus YER133W, strain GLC7, stronger effect = lower value 0.961 | S. cerevisiae deletion strains, locus YFL009W, strain cdc4, stronger effect = lower value 0.974 | S. cerevisiae deletion strains, locus YFL029C, strain CAK1, stronger effect = lower value 0.983 | S. cerevisiae deletion strains, locus YFR003C, strain YPI1, stronger effect = lower value 0.98 | S. cerevisiae deletion strains, locus YFR019W, strain FAB1, stronger effect = lower value 0.972 | S. cerevisiae deletion strains, locus YFR028C, strain CDC14, stronger effect = lower value 0.97 | S. cerevisiae deletion strains, locus YGR040W, strain KSS1, stronger effect = lower value 0.941 | S. cerevisiae deletion strains, locus YGR052W, strain FMP48, stronger effect = lower value 0.998 | S. cerevisiae deletion strains, locus YGR092W, strain DBF2, stronger effect = lower value 0.987 | S. cerevisiae deletion strains, locus YHR079C, strain IRE1, stronger effect = lower value 0.957 | S. cerevisiae deletion strains, locus YHR082C, strain KSP1, stronger effect = lower value 1.01 | S. cerevisiae deletion strains, locus YHR205W, strain SCH9, stronger effect = lower value 0.956 | S. cerevisiae deletion strains, locus YIL147C, strain SLN1, stronger effect = lower value 0.977 | S. cerevisiae deletion strains, locus YJL095W, strain BCK1, stronger effect = lower value 0.907 | S. cerevisiae deletion strains, locus YJL128C, strain PBS2, stronger effect = lower value 0.923 | S. cerevisiae deletion strains, locus YJL157C, strain FAR1, stronger effect = lower value 0.976 | S. cerevisiae deletion strains, locus YJR016C, strain ILV3, stronger effect = lower value 0.988 | S. cerevisiae deletion strains, locus YJR066W, strain TOR1 (second series), stronger effect = lower value 0.96 | S. cerevisiae deletion strains, locus YJR066W, strain TOR1, stronger effect = lower value 0.957 | S. cerevisiae deletion strains, locus YKL048C, strain ELM1, stronger effect = lower value 0.981 | S. cerevisiae deletion strains, locus YKL067W, strain YNK1, stronger effect = lower value 0.941 | S. cerevisiae deletion strains, locus YKL101W, strain HSL1, stronger effect = lower value 0.949 | S. cerevisiae deletion strains, locus YKL193C, strain SDS22, stronger effect = lower value 0.986 | S. cerevisiae deletion strains, locus YKL203C, strain TOR2, stronger effect = lower value 1.03 | S. cerevisiae deletion strains, locus YLR133W, strain CKI1, stronger effect = lower value 0.976 | S. cerevisiae deletion strains, locus YLR403W, strain SFP1, stronger effect = lower value 0.967 | S. cerevisiae deletion strains, locus YML070W, strain DAK1, stronger effect = lower value 0.942 | S. cerevisiae deletion strains, locus YMR001C, strain CDC5, stronger effect = lower value 0.976 | S. cerevisiae deletion strains, locus YMR205C, strain PFK2 (second series), stronger effect = lower value 0.963 | S. cerevisiae deletion strains, locus YMR277W, strain FCP1, stronger effect = lower value 0.967 | S. cerevisiae deletion strains, locus YNL006W, strain LST8, stronger effect = lower value 0.979 | S. cerevisiae deletion strains, locus YNL020C, strain ARK1, stronger effect = lower value 0.988 | S. cerevisiae deletion strains, locus YNL161W, strain CBK1, stronger effect = lower value 0.989 | S. cerevisiae deletion strains, locus YNL183C, strain NPR1, stronger effect = lower value 1 | S. cerevisiae deletion strains, locus YNL207W, strain RIO2, stronger effect = lower value 0.991 | S. cerevisiae deletion strains, locus YNL222W, strain SSU72, stronger effect = lower value 0.977 | S. cerevisiae deletion strains, locus YNL307C, strain MCK1 (second series), stronger effect = lower value 0.972 | S. cerevisiae deletion strains, locus YOL078W, strain AVO1, stronger effect = lower value 0.982 | S. cerevisiae deletion strains, locus YOL136C, strain PFK27, stronger effect = lower value 0.956 | S. cerevisiae deletion strains, locus YOR061W, strain CKA2, stronger effect = lower value 0.974 | S. cerevisiae deletion strains, locus YOR119C, strain RIO1, stronger effect = lower value 0.957 | S. cerevisiae deletion strains, locus YOR231W, strain MKK1, stronger effect = lower value 0.927 | S. cerevisiae deletion strains, locus YOR329C, strain SCD5, stronger effect = lower value 0.981 | S. cerevisiae deletion strains, locus YPL031C, strain PHO85, stronger effect = lower value 0.937 | S. cerevisiae deletion strains, locus YPL153C, strain RAD53, stronger effect = lower value 0.921 | S. cerevisiae deletion strains, locus YPL204W, strain HRR25, stronger effect = lower value 0.945 | S. cerevisiae deletion strains, locus YPL209C, strain IPL1, stronger effect = lower value 0.986 | S. cerevisiae deletion strains, locus YPL256C, strain CLN2, stronger effect = lower value 0.858 | S. cerevisiae deletion strains, locus YPR025C, strain CCL1, stronger effect = lower value 0.976 | S. cerevisiae deletion strains, locus YPR106W, strain ISR1, stronger effect = lower value 0.96 | S. cerevisiae deletion strains, locus YPR111W, strain DBF20, stronger effect = lower value 0.956 | S. cerevisiae deletion strains, strain NNK1, stronger effect = lower value 0.986 | S. cerevisiae deletion strains, strain TSCII, stronger effect = lower value 0.983
active: [7] 0.794 | S. cerevisiae deletion strains, locus YLR113W, strain HOG1, stronger effect = lower value 0.827
